# In all, about 320,000 compounds went through this assay and about 1,300 (0.41%) were called active. Another 3% or so got no clear call; they are omitted. How the calls were made is not given here. A selection follows. Measured potencies and affinities stand elsewhere.
# Assay: growth inhibition of non-replicating M. tuberculosis (AID 488890);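 further: plate controls were DMSO cells for no effect and high antibiotic wells for full effect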
# Conditions: Mycobacterium tuberculosis non-replicating, at 25 µM, stronger effect = higher value
row,SMILES,inhibition
1,O=C(CN1C(=O)C(=O)c2ccccc21)c1ccccc1,27%
2,COc1ccc(-n2c(-c3ccccc3)cc3c2CCCC3=O)cc1,17.2%
3,CCCCCCNc1nc(OC)nc(N2CC3CC(C2)c2cccc(=O)n2C3)n1 (stereo unspecified),3.85%
4,COc1ccc(O)cc1,-8.51%
5,COc1ccc(-c2ccc(OC)cc2)cc1,10.9%
6,COC(=O)c1ccc(COc2ccc(/C=N/O)cc2)o1,29.5%
7,CCc1ccc(OCc2ccc(C(=O)OC)o2)cc1,72.2%
8,COc1ccc(-n2cnc3cc(C(=O)N4CCOCC4)ccc32)cc1,-8.02%
9,O=C(NC(Cc1ccccc1)C(=O)O)NC12CC3CC(CC(C3)C1)C2 (stereo unspecified),-6.43%
10,CCN(CC)CCn1c(=S)[nH]c2cc(C(=O)NCc3ccccc3Cl)ccc2c1=O,35%
11,N#CC1=C(N)Oc2n[nH]c(-c3ccccc3)c2C1c1cccnc1 (stereo unspecified),9.98%
12,Cc1ccc(C2C(C#N)=C(N)Oc3n[nH]c(-c4cccnc4)c32)o1 (stereo unspecified),-0.74%
13,O=C(OCC(=O)c1cccc2ccccc12)c1ccc(CO)cc1,60%
14,CCCN(CCC)c1nc2ccccc2n2c(C)nnc12,17.5%
15,O=C(N/N=C\c1c(O)ccc2ccccc12)c1ccc(O)cc1,27.8%
16,O=C(N/N=C\c1c(O)ccc2ccccc12)c1ccc(Cn2cccn2)o1,-4.74%
17,CSc1cccc(CN2CCC(Oc3ccc(C(=O)N4CCCCC4)cc3)CC2)c1,64.2%
18,CCOC(=O)c1c(NC(=O)CSc2nc3cc(Cl)ccc3s2)sc(C(C)=O)c1C,2.44%
19,Cc1ccc(/C=N/NC(=O)c2nnn(-c3nonc3N)c2CN(C)C)o1,-3.62%
20,O=C(Oc1c(-c2ccccc2)oc2ccccc2c1=O)c1ccccc1,26.1%
21,NC(=O)COc1c(-c2ccc(Br)o2)oc2ccccc2c1=O,-1.98%
22,N#Cc1c(OCC(=O)c2ccccc2)nc2c(c1-c1ccco1)CCc1ccccc1-2,-14.7%
23,NC(=O)Cc1nc(-c2ccc(F)cc2)cs1,8.71%
24,O=C(CNc1cccc2ccccc12)c1ccc([N+](=O)[O-])cc1,73.1%
25,O=C(NC(=S)Nc1cccc(F)c1)c1cccc([N+](=O)[O-])c1,74%

row,SMILES,inhibition
1,Cc1ccc(C(=O)CNc2cccc([N+](=O)[O-])c2)cc1,11.3%
2,Cc1ccc(NCC(=O)c2ccc([N+](=O)[O-])cc2)cc1,68%
3,CCOC(=O)C1=C(C)N(CCCC(=O)O)C(=O)NC1c1ccccc1Cl (stereo unspecified),0.44%
4,CCOC(=O)C(C)/C(C)=N\Nc1ccc([N+](=O)[O-])cc1[N+](=O)[O-] (stereo unspecified),-5.18%
5,CCCC1CC(c2csc(N)n2)CCO1 (stereo unspecified),-0.79%
6,COc1ccc(OC)c(/C=C/C(=O)Oc2ccc(C(C)=O)cc2)c1,64.2%
7,O=C(Cn1c(SCC(=O)N2CCCc3ccccc32)nc2ccccc21)N1CCCC1,-11.8%
8,O=C(NNC(=O)c1ccc(Br)cc1)c1ccncc1,41.7%
9,O=C(NNC(=O)C1CCC1)c1ccc(Br)cc1,3.14%
10,C/C(NC1CCCCC1)=C(/C#N)C(=O)NCCN1CCOCC1,1.64%
11,O=[N+]([O-])c1cnc(Nc2ccccc2)nc1Nc1ccccc1,0.51%
12,Cc1cc(O)c(NC(=O)c2cc([N+](=O)[O-])ccc2Cl)cc1C,32.1%
13,CC(=O)OCC(=O)Nc1ccc([N+](=O)[O-])cc1Cl,-21.2%
14,CN(C)C(=O)Oc1ccc2ccccc2c1Cl,5.7%
15,O=C(CSc1ccccc1F)NCCN1C(=O)CSC1=O,-0.52%
16,O=C(O)CN1C(c2ccccc2)=Nc2ccc(Br)cc2C1c1ccccc1 (stereo unspecified),-0.36%
17,O=C(O)c1cc2c(ccc3ccccc32)oc1=O,-4.26%
18,CCOC(=O)c1cc2c(ccc3ccccc32)oc1=O,74.5%
19,Cc1cccc(OCC(=O)NCC(C)(C)N2CCOCC2)c1,5.72%
20,CCOC(=O)N1CCC(c2[nH][nH]c(=O)c2C)CC1,-7.47%
21,CCCCn1c(=O)c(CCC(=O)OCC(=O)NC(C)c2ccccc2)nc2ccccc21 (stereo unspecified),55.8%
22,Cn1c(/C=C/c2ccccc2[N+](=O)[O-])nc2ccccc2c1=O,-6.23%
23,Cc1cccc(-n2c(/C=C/c3ccc([N+](=O)[O-])o3)nc3ccccc3c2=O)c1,28.4%
24,Cc1cc(=O)oc(C)c1C(=O)OCC(=O)c1ccc(Cl)cc1,72.7%
25,O=C(NCCCN1CCOCC1)c1cc2ccccc2o1,-15.4%

row,SMILES,inhibition
1,Cc1ccc(C2=C(O)c3ccccc3C(=O)C2=O)cc1,71.2%
2,O=C1C(c2ccncc2)=C(O)c2ccccc21,26.2%
3,Cc1cccc(NC(=S)N2CCN(c3cc(C)ccc3C)CC2)c1,-5.31%
4,O=c1[nH]c2ccccc2nc1-c1ccc(Cl)cc1,-0.23%
5,O=c1[nH]c2ccccc2nc1-c1ccccc1,-4.14%
6,CN(C)CC/C=C1/c2ccccc2Sc2ccc(Cl)cc21,75.6%
7,CN(C)CC/C=C1/c2cc(F)ccc2Sc2ccc(Cl)cc21,79.7%
8,Cc1ccc(OCC(=O)N/N=C2/SCC(=O)N2Cc2ccccc2)cc1,29.3%
9,CC(CN1CCN(C/C=C/c2ccccc2)CC1)c1ccccc1 (stereo unspecified),2.29%
10,COC(CNC(=O)c1cccnc1)OC,-3.72%
11,COC(CNC(=O)c1coc2nc3ccccc3nc12)OC,5.54%
12,COc1ccc(Cl)cc1NC(=O)CN(C)C(=O)C12CC3CC(CC(Cl)(C3)C1)C2,41.4%
13,COc1cccc(NC(=O)CCC(=O)NCc2ccco2)c1,-7.17%
14,CCOc1ccc(C(=O)NCc2cccs2)cc1,44.9%
15,O=C1c2cccc3cccc(c23)C(=O)N1c1ccccn1,-12.3%
16,O=C1c2cccc3c([N+](=O)[O-])ccc(c23)C(=O)N1CCc1ccccn1,33.7%
17,O=C1c2ccccc2C(=O)N1c1ccc(Cl)cn1,7.35%
18,CC(=O)Nc1cccc2c1C(=O)N(c1ccc(OC(C)=O)cc1)C2=O,19%
19,Cc1ccc(N2C(=O)c3cccc4c([N+](=O)[O-])ccc(c34)C2=O)c2cccnc12,7.23%
20,O=C1c2ccc([N+](=O)[O-])cc2C(=O)N1c1ccc(Cl)cn1,-16.1%
21,O=C1c2ccccc2C(=O)N1c1cc([N+](=O)[O-])ccn1,4.94%
22,Cc1ccc(C(=O)O)cc1N1C(=O)c2cccc3c([N+](=O)[O-])ccc(c23)C1=O,3.01%
23,COc1ccc(CCN(C)C(=O)CSc2nnc(-c3ccco3)o2)cc1OC,-6.6%
24,C=CCn1c(SCC(=O)Nc2ccc(NC(=O)c3ccco3)c(OC)c2)nnc1-c1ccncc1,13.9%
25,Cc1ccccc1OCC(=O)NCCCNC(=O)c1cccnc1,-5.91%

row,SMILES,inhibition
1,COc1cccc(-c2nnc(-c3ccco3)o2)c1,65.8%
2,Cc1ccccc1Oc1ncnc(N)c1[N+](=O)[O-],6.54%
3,Cc1cccc(Oc2ncnc(N)c2[N+](=O)[O-])c1C,29.9%
4,Cc1ccccc1C(=O)NCC(=O)OCCCOC(=O)CNC(=O)c1ccccc1C,-9.69%
5,O=C1CN(C(=O)CNCc2ccccc2Cl)c2ccccc2N1,9.45%
6,Cc1ccc(-c2cc(-c3ccc(F)cc3)n[nH]2)c(O)c1,-3.72%
7,CN(C)CCOC(=O)/C(=C/c1cn(C)c2ccccc12)NC(=O)c1ccccc1,-4.57%
8,Cc1ccc(S(=O)(=O)CCC(=O)OCC(=O)c2ccc(C)c(C)c2)cc1,73.6%
9,Cc1ccc(C(=O)CCS(=O)(=O)c2ccc(F)cc2)cc1,69.2%
10,Cc1ccc(C)c(OCc2nnc(NC(=O)c3ccc4c(c3)OCO4)s2)c1,6.85%
11,O=C1NC2(CCCCC2)NN1c1ccccc1,18.6%
12,O=C1NC2(CCC3(CC2)OCCO3)NN1c1ccccc1,14.8%
13,O=C(O)Cc1ccc(Oc2ncc(C(F)(F)F)cc2Cl)cc1,-16.8%
14,O=C(CCCc1nc(-c2ccccc2)no1)Nc1cccnc1,34.2%
15,Cc1cccc(-c2noc(CCCC(=O)Nc3cccnc3)n2)c1,32.7%
16,O=[N+]([O-])c1ccc2ncnc(Nc3ccc4c(c3)OCCO4)c2c1,21.4%
17,Cc1c(C(=O)OCc2ccc(F)cc2)sc2nc3n(c(=O)c12)CCC3,29.2%
18,CCOC(=O)c1sc2nc3n(c(=O)c2c1C)CCC3,1.86%
19,COc1ccc(N2CCN(c3ccc(N)cc3C#N)CC2)cc1,-1.74%
20,N#Cc1cc(N)ccc1Sc1ccccc1,9.77%
21,CS(=O)(=O)N(CC(=O)NCCC1=CCCCC1)c1ccc2c(c1)OCO2,-1.16%
22,COc1ccc(-c2cc(C(=O)NCCN3CCOCC3)no2)cc1OC,-10.1%
23,O=C(c1ccccc1)N1CCN(c2nc3ccc([N+](=O)[O-])cc3s2)CC1,24.5%
24,Cc1ccc(C)c2sc(N3CCN(C(=O)c4ccc([N+](=O)[O-])o4)CC3)nc12,77.8%
25,Cc1ccc2sc(N3CCN(C(=O)c4ccc([N+](=O)[O-])o4)CC3)nc2c1C,68.9%

row,SMILES,inhibition
1,CCCCC(=O)N1CCN(c2nc3ccc(F)cc3s2)CC1,50.8%
2,Cc1ccc(OCCC(=O)OCC(=O)NCc2ccccc2)cc1,30.8%
3,CC1(C(=O)CSc2ncn[nH]2)CCC(=O)O1 (stereo unspecified),-3.75%
4,O=C(NC1CCCCC1)c1cc2ccccc2cc1O,30.4%
5,O=C(NC1CC1)c1cc2ccccc2o1,6.17%
6,CCn1cc(C(=O)NC(C)C2CC3CCC2C3)cn1 (stereo unspecified),78.4%
7,CC(NC(=O)Cn1cnnn1)C12CC3CC(CC(C3)C1)C2 (stereo unspecified),2.51%
8,Cc1ccc(C2NC(=O)c3ccccc3O2)cc1 (stereo unspecified),9.75%
9,COc1ccc(NS(=O)(=O)c2ccc(N3CCCCC3)c(NC(=O)C(C)NC(N)=O)c2)cc1 (stereo unspecified),17.6%
10,CC/C(=N\NS(=O)(=O)c1ccc(C)cc1)c1ccco1,-13.4%
11,COc1ccccc1OCCOCCN1CCCC1,-3.17%
12,COc1ccccc1OCCCCN1CCCCC1,7.51%
13,COc1ccc(CC(=O)NC(C)(C)C)cc1S(=O)(=O)N1CCOCC1,-3.56%
14,O=C(c1ccc([N+](=O)[O-])o1)N1CCCCCC1,56.6%
15,O=C(c1ccccc1[N+](=O)[O-])N1CCc2ccccc2C1,-4.71%
16,O=C(c1ccc([N+](=O)[O-])cc1)N1CCc2ccccc2C1,39.6%
17,CC(=O)N1CCN(C(=O)c2cc3ccccc3o2)CC1,2.82%
18,COc1cc2c(cc1OC)CN(C(=O)c1ccc(OC)c([N+](=O)[O-])c1)CC2,2.12%
19,O=C(c1ccccc1)N1CCN(C(=O)c2cc3ccccc3o2)CC1,-6.53%
20,COc1cc2c(cc1OC)CN(C(=O)c1ccc(Br)o1)CC2,-1.97%
21,O=C(c1ccc([N+](=O)[O-])o1)N1CCOCC1,15.5%

# — PubChem BioAssay AID488890 (Southern Research Specialized Biocontainment Screening …, 2010)
